One experiment concerns CRL-7250. Kind of experiment: Cytotoxic Profiling of Annotated Libraries Using Quantitative High-Throughput Screening (AID 1296008). For max response: % is set by controls: 0 for no effect and ±100 for the full control effect. Note: potency is the fitted concentration of half-maximal effect. As to conditions: Five cell lines viability, CellTiter-Glo ATP luminescence, 48-72 h; max response: hits give low values. The method, boiled down: (§1)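 Cells exposed to compounds for 48 or 72 hr at 37 degrees Celsius. Viability read as ATP-coupled luminescence with CellTiter-Glo after 10 min at room temperature.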
(In general: ATP-based viability assays read luminescence as a measure of living cells.)

A further experiment concerns HEK293. Described as above. As to conditions: Five cell lines viability, CellTiter-Glo ATP luminescence, 48-72 h; max response: hits give low values. Put shortly: as §1
A further experiment has as its system HaCat. The description is as above. As to conditions: Five cell lines viability, CellTiter-Glo ATP luminescence, 48-72 h; max response: hits give low values. The method, boiled down: as §1
The test system of another experiment is KB-3-1. Described as above. As to conditions: Five cell lines viability, CellTiter-Glo ATP luminescence, 48-72 h; max response: hits give low values. Put shortly: as §1
The subject of a further experiment is GB4. Kind of experiment: qHTS profiling for inhibitors of Plasmodium falciparum proliferation (AID 504749).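 Note: 0% = DMSO vehicle and full inhibition = artemisinin control.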 Particulars: P. falciparum in erythrocytes, SYBR Green DNA, 72 h; series mostly up to 28.7 µM. The method, boiled down:
(§2)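 Readout was DNA-dye fluorescence from lysed cultures, ex 485/em 535 nm. Parasitized red cells had grown 72 h with compound; data scaled between 0.29 uM artemisinin and DMSO wells and corrected using vehicle-only plates.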

In a further experiment the test system is HB3. Described as above. Particulars: P. falciparum in erythrocytes, SYBR Green DNA, 72 h; series mostly up to 28.7 µM. The method, boiled down:
as §2

For another experiment, the system named is ICS. Described as above. Particulars: P. falciparum in erythrocytes, SYBR Green DNA, 72 h; series mostly up to 28.7 µM. The method, boiled down:
as §2

The subject of a further experiment is JCK. Described as above. Particulars: P. falciparum in erythrocytes, SYBR Green DNA, 72 h; series mostly up to 28.7 µM. The method, boiled down:
as §2

In another experiment the test system is N140. Described as above. Particulars: P. falciparum in erythrocytes, SYBR Green DNA, 72 h; series mostly up to 28.7 µM. Put shortly: as §2
For the next experiment, the system named is P93_24. The description is as above. As to conditions: P. falciparum in erythrocytes, SYBR Green DNA, 72 h; series mostly up to 28.7 µM. The method, boiled down: as §2
In another experiment the test system is P94_40. The experiment is described as above. As to conditions: P. falciparum in erythrocytes, SYBR Green DNA, 72 h; series mostly up to 28.7 µM. The method, boiled down: as §2
For another experiment, the system named is PAD. Described as above. Particulars: P. falciparum in erythrocytes, SYBR Green DNA, 72 h; series mostly up to 28.7 µM. Put shortly: as §2
In the next experiment the test system is PC15. The description is as above. Particulars: P. falciparum in erythrocytes, SYBR Green DNA, 72 h; series mostly up to 28.7 µM. Put shortly:
as §2

The test system of a further experiment is PC26. The description is as above. As to conditions: P. falciparum in erythrocytes, SYBR Green DNA, 72 h; series mostly up to 28.7 µM. Put shortly:
as §2

For a further experiment, the system named is PC49. The experiment is described as above. As to conditions: P. falciparum in erythrocytes, SYBR Green DNA, 72 h; series mostly up to 28.7 µM. Put shortly:
as §2

The subject of a further experiment is SC27B. The description is as above. As to conditions: P. falciparum in erythrocytes, SYBR Green DNA, 72 h; series mostly up to 28.7 µM. The method, boiled down: as §2
The subject of another experiment is TAB109. The description is as above. Particulars: P. falciparum in erythrocytes, SYBR Green DNA, 72 h; series mostly up to 28.7 µM. Put shortly:
as §2

A further experiment has as its system TAB113. The experiment is described as above. Particulars: P. falciparum in erythrocytes, SYBR Green DNA, 72 h; series mostly up to 28.7 µM. The method, boiled down:
as §2

The next experiment deals with TAB165. The description is as above. Particulars: P. falciparum in erythrocytes, SYBR Green DNA, 72 h; series mostly up to 28.7 µM. The method, boiled down:
as §2

The next experiment relates to W2. Described as above. Particulars: P. falciparum in erythrocytes, SYBR Green DNA, 72 h; series mostly up to 28.7 µM. The method, boiled down: as §2

Several values for one entry are separate records, joined by “and”; a condition that tells them apart may be missing. Equal values may be shown once. Records with an inconclusive call do not appear. Unmarked numbers belong to inactive results. Activity calls are given as the source filed them. Calls come from the whole dose curve; as a rule, active = well fitted inhibition curve with a large enough effect; inconclusive = small, poorly fitted or top-dose-only effect; inactive = flat fitted curve, though single readings scatter.
Note: nearly all actives have a fitted effect of over 60% in size.

Consider `COc1ccccc1-c1cccc(-c2c(O)c3cc(C#N)c(Cl)cc3[nH]c2=O)c1`, for which the Potency with CRL-7250 is 8.55 µM (active); in the experiment on HEK293 it was 3.4 µM (active); in the experiment with HaCat, 19.1 µM (active). Also, the max response in the experiment on KB-3-1 was -25.1%.

As to `Nc1ccc(S(=O)(=O)Nc2ccnn2-c2ccccc2)cc1`, the Potency entry in the experiment with GB4, in the experiment on HB3, in the experiment on ICS, in the experiment with JCK, in the experiment with N140 and in the experiment with P93_24 was “inactive” each time. Also, the Potency result with P94_40, in the experiment on PAD, in the experiment with PC15, with PC26, in the experiment on PC49 and with SC27B was “inactive” each time. In addition, the Potency entry in the experiment on TAB109, with TAB113, in the experiment with TAB165 and with W2 was “inactive” in each case. The call in the experiment on CRL-7250 and in the experiment with HaCat was inactive. The max response is -2.4% and -5.26% with HEK293; -3.13% and 3.95% with KB-3-1.

Consider `CC(C)(N)C(=O)N[C@H](COCc1ccccc1)C(=O)N1CCC2(CC1)CN(S(C)(=O)=O)c1ccccc12`, for which the max response is -61% in the experiment with CRL-7250; -12.2% and 3.47% with HaCat; -17.9% and 1.97% in the experiment on KB-3-1. Further, the Potency in the experiment on HEK293 was 23.5 µM (active).

`COc1cc2c(cc1OC)CN(CCc1ccc(NC(=O)c3cccc4c(=O)c5cccc(OC)c5[nH]c34)cc1)CC2`: the max response in the experiment with CRL-7250 is 0.448% and -2.79%; with KB-3-1, 4.69% and -0.508%. In the experiment on HEK293, the Potency was 11.8 µM (active) and 7.31 µM (active).

Turning to `CC[C@@H](C)[C@H](NC(=O)[C@H](CC1CCCCC1)NC(=O)c1ccno1)C(=O)N1CCC2(CCc3ccccc32)CC1`, the max response in the experiment on CRL-7250 was -8.58% and -11.9%; in the experiment with HEK293, -11.2%; in the experiment with KB-3-1, -5.09% and 8.53%.

In the case of `O=C(C1CC1)N1CC[C@@H](Cn2c(-c3ccc(-c4ccc5occc5c4)cc3)nc3cnccc32)C1`, the compound was called inactive in the experiment with CRL-7250. Also, the max response with HaCat was -11.7%; in the experiment with KB-3-1, 3.71%.

Regarding `CCCS(=O)(=O)Nc1ccc(F)c(C(=O)c2c[nH]c3ncc(Cl)cc23)c1F`, the max response is -1.21% in the experiment with CRL-7250; -9.42% and -0.0181% in the experiment on KB-3-1. The Potency in the experiment on HEK293 was 14.8 µM (active).

Consider `Cc1ccc(-n2nc(C(C)(C)C)cc2NC(=O)Nc2ccc(OCCN3CCOCC3)c3ccccc23)cc1`, for which the max response was 1.93% and -9.63% in the experiment with CRL-7250; -3.92% in the experiment with HaCat. For the same compound, the compound was called inactive in the experiment on HaCat and with KB-3-1.

As for `COc1ccc2c3n(c(=NC(=O)c4cccnc4)nc2c1OC)CCN3`, the max response with CRL-7250 was -15.5%; in the experiment with KB-3-1 it was -17.8%. Moreover, the Potency in the experiment on HaCat is 10.5 µM (active).

Regarding `COc1nc(-c2ccc3c(c2)OCO3)n(-c2ccc(NC(=O)CSc3ccccc3)cc2)n1`, the max response in the experiment with CRL-7250 is -34%; in the experiment with KB-3-1 it was -3.01% and -18.6%. Also, the result in the experiment on HaCat was inactive.

In the case of `NC(=O)c1ccc(-c2nc(-c3ccc4c(c3)OCO4)c(-c3ccccn3)[nH]2)cc1`, the max response was 3.54% in the experiment with CRL-7250 and -0.83% in the experiment with KB-3-1. In addition, in the experiment with HaCat, the outcome was inactive.

With `CCCCCCCc1ccc(CCc2cccc(O)c2C(=O)O)cc1`, the max response in the experiment on CRL-7250 was -0.808%. The call in the experiment with HaCat was inactive.

As for `CCc1cc(Nc2nccc(-c3c(-c4ccc(OC)c(C(=O)Nc5c(F)cccc5F)c4)nc4ccccn34)n2)c(OC)cc1N1CCC(N2CCN(S(C)(=O)=O)CC2)CC1`, the max response is -19.7% in the experiment on CRL-7250; 5.37% and -9.54% with KB-3-1. For the same compound, the compound was classed as inactive in the experiment with HaCat.

Turning to `COc1cc(Oc2ccnc3cc(OC)c(OC)cc23)ccc1NC(=O)NC(C)c1nccs1` (centres undefined), the max response in the experiment on CRL-7250 is -3.15% and -18.6%. The outcome with HaCat was inactive.

Consider `Nc1ncnc2nc(-c3ccc(N4CCOCC4)nc3)cc(-c3cccc(Br)c3)c12`, for which, in the experiment with CRL-7250, the max response was 0.286%. Also, the compound was classed as inactive in the experiment with KB-3-1.

As to `Cn1c(=O)c(F)c(Nc2ccc(I)cc2F)c2c(=O)n(C[C@@H](O)CO)cnc21`, the Potency was 0.935 µM (active) in the experiment on CRL-7250 and 0.833 µM (active) in the experiment on HaCat. The max response in the experiment with KB-3-1 was -4.57%.

As for `Cc1c(CCOc2ccc(C(=O)O)cc2)c2cc(Cl)ccc2n1C(c1ccccc1)c1ccccc1`, the max response in the experiment with CRL-7250 is -5.22%; in the experiment with HaCat, 0.869%; in the experiment with KB-3-1, -12.2%.

`CCC(C)N(C)C(=O)c1cc2ccccc2c(-c2ccccc2Cl)n1` (centres undefined): the max response with CRL-7250 is 0.969%; with KB-3-1 it was 3.08%. Moreover, in the experiment with HaCat, the compound was called inactive.

Regarding `O=C(C=Cc1ccc(/C=C/C(=O)Nc2ccc(C3=NCCN3)cc2)cc1)Nc1ccc(C2=NCCN2)cc1`, the outcome in the experiment with CRL-7250 and with KB-3-1 was inactive.

Take `O=C(Nc1cccnc1)N1CCC(Cc2cccc(Oc3ccc(C(F)(F)F)cn3)c2)CC1`: in the experiment on HEK293, the Potency is 10.5 µM (active) and 8.2 µM (active).

The values above are taken from PubChem BioAssay (NCATS).
